Here are results for 39 molecules from PubChem BioAssay (EPA / NIEHS).

Usually AC50 stands for the concentration at which the activity in the assay is half-maximal.

“And” between values parts separate entries of the source, which are not always exact repeats. Equal values may be shown once. Some structures have more than one record in an assay (separate samples or runs), and their calls can disagree. The source made the active and inactive calls. Rule for the calls: active = hit-call score of the fitted dose curve at least 0.9, where 1 is the maximum; inactive = score below 0.9.

Read-out in this experiment: Monokine induced gamma interferon (MIG), CXCL9 (gene 4283)
The experiment is described as follows: BSK_SAg_MIG: BioMAP Diversity Plus: SAg Assay for Monokine induced gamma interferon (MIG) Biomarker Activity (AID 2283092). Particulars: primary human HUVEC with PBMC; actives raise or lower the signal. The method, then:
BSK_SAg is a cell-based, multiplexed-readout assay that uses umbilical vein endothelium and peripheral blood mononuclear cells, a human vascular primary cell co-culture, with measurements taken at 24 hours after chemical dosing in a 96-well plate.BSK_SAg_MIG is an assay component measured in the BSK_SAg assay. It measures MIG antibody related to regulation of gene expression using ELISA technology.Data from the assay component BSK_SAg_MIG was analyzed into 1 assay endpoint. This assay endpoint, BSK_SAg_MIG, was analyzed with bidirectional fitting relative to DMSO as the negative control and baseline of activity. Using a type of binding reporter, gain or loss-of-signal activity can be used to understand changes in the signaling as they relate to the gene CXCL9. Furthermore, this assay endpoint can be referred to as a primary readout, because this assay has produced multiple assay endpoints where this one serves a signaling function. To generalize the intended target to other relatable targets, this assay endpoint is annotated to the cytokine intended target family, where the subfamily is chemotactic factor.
The levels of cell surface (or secreted, indicated by the prefix "s") biomarker endpoints were measured by ELISA. Overt cytotoxicity to cells in confluent adherent cultures (all systems other than the BT system) was assessed by measuring total protein levels using sulforhodamine B (SRB) staining in parallel cultures at the time of biomarker measurements, indicated as SRB endpoints. For proliferation assays for adherent cell types, individual cell types are cultured at sub-confluence and relative cell numbers quantified by SRB staining at time points optimized for each system (48 h: 3C and CASM3C systems; 72 h: BT and HDF3CGF systems; 96 h: SAg system). SRB was performed by staining cells with 0.1% SRB after fixation with 10% TCA and reading wells at 560 nm.Viability and proliferation of PBMC (T cells) was quantified by Alamar Blue reduction for the SAg and BT systems. For PBMC viability (referred to as PBMC Cytotoxicity within the assay endpoint names), cells were plated (75,000/well in a 96-well plate) and then chemical samples added for 1 h before addition of activators, SEB and TSST-1 (20 ng/mL final concentration each). Cells were incubated for 90 h. Then, Alamar Blue (20 uL/well) (Invitrogen, Cat DAL1100) was added for 6 h, and the plates were read with a fluorescence microplate reader at 546/580 nm (excitation/emission). For PBMC proliferation, cells were plated and activated as above but incubated for only 16 h prior to addition of Alamar Blue. Plates were read after 6 h.
As to `Cc1cc(O)ccc1Cl`, the result was inactive.

As to `CCOCCOC(C)=O`, the result was inactive.

Regarding `CCC(C)(c1ccc(O)cc1)c1ccc(O)cc1`, the outcome was inactive.

Take `Nc1ccc(-c2ccc(N)cc2)cc1`: the outcome was inactive.

Take `Oc1c(Cl)c(Cl)c(Cl)c(Cl)c1Cl`: the outcome was inactive and the concentration at half-maximal activity (AC50) was 34.8 µM (active).

In the case of `Sc1ccccc1`, the outcome was inactive.

For the molecule `CCC(=O)O[C@H]1CC[C@H]2[C@@H]3CCC4=CC(=O)CC[C@]4(C)[C@H]3CC[C@]12C`, the AC50 was 35.7 µM (active).

Consider `O=C(NC(=O)c1cc(F)c(F)cc1Cl)Nc1cc(F)ccc1N1CCC(C(=O)O)CC1`, for which the result was inactive.

As for `CN(C)CCO`, the outcome was inactive.

`COS(=O)(=O)OC`: the outcome was inactive.

For the molecule `Oc1ccc(Cl)cc1Cl`, the outcome was inactive.

Regarding `Clc1ccc(Cl)cc1`, the outcome was inactive.

In the case of `C=CC(=O)NCNC(=O)C=C`, the outcome was inactive.

For `CO/C=C(/C(=O)OC)c1ccccc1COc1cccc(C(F)(F)F)n1`, the AC50 is 26.5 µM (active).

Regarding `CCNc1nc(NC(C)C)nc(SC)n1`, the result was inactive.

As to `c1ccc(-c2ccccc2)cc1`, the result was inactive.

As for `CCCN(CCC)N=O`, the result was inactive.

On to `O=C(O)C(F)(F)C(F)(F)C(F)(F)C(F)(F)C(F)(F)C(F)(F)C(F)(F)C(F)(F)C(F)(F)F`, for which the AC50 is 33.7 µM (active) and 54.9 µM (active) and 53.5 µM (active).

For the molecule `Cc1ccccc1O`, the outcome was inactive.

Take `O=NN(c1ccccc1)c1ccccc1`: the outcome was inactive.

For the molecule `ClC1=C(Cl)[C@]2(Cl)[C@@H]3[C@@H](Cl)[C@H]4O[C@H]4[C@@H]3C1(Cl)C2(Cl)Cl`, the result was inactive.

In the case of `CCCCCCCCCC[N+](C)(C)CCCCCCCCCC`, the AC50 was 3.59 µM (active).

Regarding `CC#Cc1cc(C)nc(Nc2ccccc2)n1`, the result was inactive.

With `CC(C)C(=O)OCC(C)(C)C(OC(=O)C(C)C)C(C)C` (stereo not given), the outcome was inactive.

Regarding `CC(c1ccc(O)cc1)(c1ccc(O)cc1)c1ccc(O)cc1`, the AC50 was 33.8 µM (active).

Turning to `CN(C)c1nc(=O)n(C2CCCCC2)c(=O)n1C`, the outcome was inactive.

With `Oc1ccc(C(c2ccc(O)cc2)(C(F)(F)F)C(F)(F)F)cc1`, the AC50 was 32.4 µM (active).

Take `O=S(=O)(O)C(F)(F)C(F)(F)C(F)(F)C(F)(F)F`: the outcome was inactive.

Consider `Cc1cccc([N+](=O)[O-])c1`, for which the result was inactive.

Take `N#Cc1ccc(N(CC(N)=O)CC(F)(F)F)cc1C(F)(F)F`: the result was inactive.

For the molecule `CCCCCCCCCc1ccc(O)cc1`, the concentration at half-maximal activity (AC50) was 33.7 µM (active).

In the case of `C[C@]12CCC(=O)C=C1CC[C@@H]1[C@@H]2CC[C@]2(C)C(=O)CC[C@@H]12`, the outcome was inactive.

Regarding `C[C@]12CCC(=O)C=C1CC[C@@H]1[C@@H]2CC[C@@]2(C)[C@H]1CC[C@]2(C)O`, the outcome was inactive.

Consider `CCCCCCOC(=O)c1ccccc1C(=O)OCCCCCC`, for which the result was inactive.

On to `Cc1ccccc1[N+](=O)[O-]`, for which the result was inactive.

On to `CCOC(=O)C(O)(c1ccc(Cl)cc1)c1ccc(Cl)cc1`, for which the concentration at half-maximal activity (AC50) was 39.3 µM (active).

Take `CCC(C)c1cc([N+](=O)[O-])cc([N+](=O)[O-])c1O` (stereo not given): the half-maximal activity concentration (AC50) is 31.7 µM (active).

Consider `O=C(NC(=O)c1c(F)cccc1F)Nc1cc(Cl)c(OC(F)(F)C(F)F)c(Cl)c1`, for which the result was inactive.

`O=C(O)C(F)(F)C(F)(F)C(F)(F)C(F)(F)C(F)(F)C(F)(F)C(F)(F)C(F)(F)F`: the result was inactive.
